± gives the standard deviation.
The molecules below were run on OVCAR-3-derived ovarian cancer stem-like cells (spheroids) (assay: cell growth relative to untreated control; higher = more growth (less inhibition)). Details: 2.29 µM; 96 h.
In short: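 Percent growth was calculated against untreated wells once blanks were subtracted and Grubbs outliers removed. The cells were OVCAR-3 spheroid-derived stem-like cells, trypsinized and plated at 50,000 cells/mL in stem cell medium on ultra-low attachment 96-well plates for a 24 h preincubation. They were then exposed to compounds at 2.29 uM for 96 h at 37°C, 5% CO2, in 4 replicate wells, and viability was measured by TOX8 resazurin fluorescence (ex 560/em 590 nm) after 4 h.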
C=C(C#N)C(=O)OCC(CC)CC.C=C(C#N)C(=O)OCC(CC)CC.CS(C)=O.CS(C)=O.Nc1c(N=Nc2ccc(-c3ccc(N=Nc4cc(S(=O)(=O)[O-])c5ccccc5c4N)cc3)cc2)cc(S(=O)(=O)[O-])c2ccccc12.[Pt+2] gave a cell growth of 107 ± 14%.
Cc1cc(NCCCCCCCNc2cc(C)nc3cc(N)ccc23)c2ccc(N)cc2n1 gave a cell growth of 96.4 ± 25%.
Molecule C=C1CC[C@@H]2[C@](C)(CO)[C@H](O)CC[C@@]2(C)[C@@H]1C/C=C1/C(=O)OC[C@H]1O has a cell growth of 119 ± 38%.
Molecule CC(C)CCCCCCCCCCCCC(=O)NCC(=O)NC1C(C)OC(Nc2ncnc3nc[nH]c23)C(O)C1O (centres undefined) has a cell growth of 17.4 ± 6.2%.
C=C1C(=O)OC2CC1C(OC(C)=O)C/C(C)=C/CC/C(C)=C\CCC2(C)O (centres undefined) gave a cell growth of 48.5 ± 5.5%.
O=C(ON=C1c2ccccc2C(Br)C(Br)c2ccccc21)c1ccccc1 (centres undefined) gave a cell growth of 107 ± 22%.
COC(=O)c1ccccc1NC(=O)C(=O)CC(=O)c1ccccc1NC1=CC(=O)C(=O)c2ccccc21 showed a cell growth of 65.5 ± 12%.
COC(=O)c1cc(-c2c[nH]cc2C(=O)OCc2ccccc2)cn1S(=O)(=O)c1ccc(C)cc1 showed a cell growth of 140 ± 35%.
Molecule CCOC(=O)CNC(=O)NC12CC3CC(CC(C3)C1)C2 has a cell growth of 95.4 ± 18%.
For COc1cc(/C=C/C(=O)CC(=O)/C=C/c2ccc(O)c(OC)c2)ccc1O, the cell growth was 89 ± 24%.
Work on Nc1nc(N)c2cc(Sc3cccc(C(F)(F)F)c3)ccc2n1 yielded a cell growth of 94.4 ± 24%.
Work on O=C(N=Nc1c(O)[nH]c2c(Cl)cc(Cl)cc12)c1ccccc1O yielded a cell growth of 93.1 ± 22%.
NC(=O)C1=C[C@H]2[C@H]3C=C[C@@]2(O)C(=O)O[C@@H]3O1 gave a cell growth of 91.3 ± 15%.
For O=C1c2ccccc2-c2c1c1ccccc1c(=O)n2Cc1ccccc1, the cell growth was 86.2 ± 51%.
O=C1Cc2c([nH]c3ccc(Br)cc23)-c2ccccc2N1 was tested, and the cell growth was 109 ± 9.9%.
Work on O=C1C(=O)c2ccccc2C(O)=C1CCCc1ccc(Oc2ccccc2)cc1 yielded a cell growth of 87.1 ± 37%.
CN=c1sc2c(n1C)C(=O)c1ccccc1C2=O showed a cell growth of 83.2 ± 26%.
With CC(C)=CC1C(C(=O)O)C1(C)C (centres undefined) the cell growth was 103 ± 37%.
COC(=O)[C@@]12OC[C@]34[C@H]([C@@H](O)[C@@H]1O)[C@@]1(C)CC(=O)C(O)=C(C)[C@@H]1C[C@H]3OC(=O)[C@H](OC(=O)C=C(C)C)[C@@H]24 gave a cell growth of 18.5 ± 3.1%.
CN(C)CCCCN1CCc2c(n(C)c3ccccc23)C1=O was tested, and the cell growth was 101 ± 13%.
O=C(CC1(O)C(=O)Nc2c(Cl)cc(Cl)cc21)c1ccc([N+](=O)[O-])cc1 (centres undefined) showed a cell growth of 101 ± 29%.
CN1CCN(CN2C(=O)C3C4C=CC(C3C2=O)C2C3C(=O)N(CN5CCN(C)CC5)C(=O)C3C42)CC1 (centres undefined) was tested, and the cell growth was 91.4 ± 32%.
Oc1[nH]c2ccccc2c1N=Nc1nc(-c2ccc(Br)cc2)cs1 showed a cell growth of 81.5 ± 29%.
Molecule COc1ccc(N=C2C(=Nc3ccc(OC)cc3)N(c3ccc(N(C)C)cc3)C(=S)N2c2ccc(OC)cc2)cc1 has a cell growth of 72.3 ± 12%.
Work on CCOC(=O)C1=C(O)CSC1=Nc1ccc(N=C2SCC(O)=C2C(=O)OCC)cc1 yielded a cell growth of 108 ± 30%.
N#CC(C#N)=Cc1cccc(Oc2ccccc2)c1 was tested, and the cell growth was 74.1 ± 8%.
In the case of C=C1C(=O)OC2/C=C(/CO)[C@@H](OC(C)=O)C[C@H](O)/C(C)=C\[C@@H](OC(=O)[C@@H](C)CC)[C@@H]12 (some centres undefined), the cell growth is reported as 100 ± 50%.
For Cc1cc(O)c(C(C)C)cc1C1(c2cc(C(C)C)c(O)cc2C)OC(=O)c2ccccc21, the cell growth was 104 ± 32%.
In the case of CCOC(=O)c1sc2[n+](c1C)C(=O)/C(=C/c1ccc([N+](=O)[O-])cc1)S2, the cell growth is reported as 94.2 ± 27%.
Work on NC1=C(Br)C(=O)c2ncccc2C1=O yielded a cell growth of 15.3 ± 3.8%.
Work on CC(C)C1=CC2=CC[C@@H]3[C@](C)(CCC[C@@]3(C)C(=O)O)[C@H]2CC1 yielded a cell growth of 114 ± 10%.
With Oc1ccc2ccccc2c1N=Nc1cccc2ccccc12 the cell growth was 82.9 ± 12%.
COC(=O)[C@@H]1[C@H](O)[C@H](C)[C@H](O)[C@H](C)/C=C\C=C(/C)C(=O)Nc2c(C)c(OC(C)=O)c3c(c2O)C(=O)C(C)=C2OCOC(=C23)/C(C)=C/[C@@](C)(O)[C@H](O)[C@@H](C)[C@H]1OC(C)=O gave a cell growth of 110 ± 22%.
For COc1ccc(C2C(C)C(=O)C(C)C(c3ccc(OC)cc3)N2N=O)cc1 (centres undefined), the cell growth was 110 ± 23%.
With Cc1cc(Cl)cc2c1NC(=O)C2(O)C(C(=O)c1ccccc1)c1ccccc1 (centres undefined) the cell growth was 94.9 ± 12%.
Nc1nc(SCc2ccccc2Cl)c2ncn(C3OC(CO)C(O)C3O)c2n1 (centres undefined) gave a cell growth of 177 ± 61%.
With COc1cc(/C=C(\OC(C)=O)c2ccc3c(c2)OCO3)cc(OC)c1OC the cell growth was 162 ± 58%.
For S=c1nc[nH]c2nc[nH]c12, the cell growth was 95.2 ± 8.4%.
Nc1ncnc2c1nc(Cl)n2[C@@H]1O[C@@H]2COP(=O)(O)O[C@H]2[C@H]1O was tested, and the cell growth was 115 ± 43%.

Source: the supplement of paper PMC3484114
